This note sets out measurements from PubChem BioAssay (Tox21).

The structures appear in SMILES notation. Values without a mark were called inactive. Results filed as inconclusive are left out. The source made the active and inactive calls. Unless noted, calls follow the shape of the dose curve; as a rule, active = well fitted curve in the direction sought with a large enough effect in the repeat runs; inconclusive = weak or mixed curves; inactive = no such curve, though single readings can be large; an effect the other way counts as inactive or inconclusive.

Assay [1] has as its target Thyrotropin-releasing hormone receptor (Homo sapiens) (UniProt P34981). The experiment in a line: qHTS assay to identify small molecule agonists of the thyrotropin-releasing hormone receptor (TRHR) signaling pathway (AID 1346891; calls by dose curve;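 also: HEK293 cells expressing TRHR with calcium dye readout; series mostly up to about 58 µM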). In short, it runs like this: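 HEK293/TRHR cells, 1500 per well, 18 h 37 °C; Ca dye 2 h 37 °C; pin-tool compound addition (agonist mode); kinetic fluorescence 3 min, 1 s reads; 15 concentrations, triplicate.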
A general note: qHTS replaces the single test concentration by a dilution series.

Assay [2] is described as follows: Human pregnane X receptor (PXR) small molecule agonists, qHTS cell viability counter screen (AID 1346977). Also: nearly all actives have a fitted effect of over 50% in size. Also: potency is read from the fitted curve at half-maximal effect. In short, it runs like this:
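Fluorescence read-out (CellTiter-Fluor) of viability in PXR-Luc HepG2 cells, multiplexed with the luciferase agonist read. Compounds in DMSO added after 5hr plating; 24hr total exposure at 37C, 5% CO2.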

Assay [3] is described as follows: Caspase-3/7 induction in HepG2 cells by small molecules, qHTS assay (AID 1346978). Also: nearly all actives have a fitted effect of over 15% in size. In short, it runs like this: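 Wild-type HepG2 cells, 2,000/well, settled 5 hr at 37 C and 5% CO2, then compound-treated for 17 hr; caspase-3/7 activity read by luminescent Caspase-Glo 3/7 after 30 min at room temperature.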
Assay [4] can be described thus: Caspase-3/7 induction in CHO-K1 cells by small molecules, qHTS cell viability counter screen (AID 1346979). Also: nearly all actives have a fitted effect of over 35% in size. Also: potency is read from the fitted curve at half-maximal effect. An outline of the steps: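 CHO-K1 wt, 1,500 cells/well; 5hr pre-incubation 37C/5% CO2; compound pin transfer (DMSO); 16hr exposure; CellTiter-Fluor added, 1hr, fluorescence read.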
Assay [5] can be described thus: Caspase-3/7 induction in CHO-K1 cells by small molecules, qHTS assay (AID 1346980). Also: nearly all actives have a fitted effect of over 15% in size. An outline of the steps: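 Wild-type CHO-K1 cells exposed to compounds for 17hr at 37 C, 5% CO2. Caspase-3/7 activity then measured by Caspase-Glo 3/7 luminescence after 30min at room temperature.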
The nature of assay [6]: Caspase-3/7 induction in HepG2 cells by small molecules, qHTS cell viability counter screen (AID 1346981). Also: nearly all actives have a fitted effect of over 30% in size. Also: potency is read from the fitted curve at half-maximal effect. In short, it runs like this: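 Steps: seed 2,000 HepG2 cells per well; incubate 5 hr at 37 C; pin-add compounds in DMSO; incubate 16 hr; add CellTiter-Fluor; after 1 hr at 37 C and 5% CO2, read fluorescence.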
Assay [7] has as its target Nuclear receptor subfamily 1 group I member 2 (Homo sapiens) (UniProt O75469). The experiment in a line: Human pregnane X receptor (PXR) small molecule agonists, qHTS assay (AID 1346982). Also: nearly all actives have a fitted effect of over 35% in size. Also: potency is read from the fitted curve at half-maximal effect. In short, it runs like this: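 Agonist mode qHTS: PXR-Luc HepG2 cells plated 5 hr before DMSO-dissolved compounds were pinned in, cultured 24 hr at 37 C, 5% CO2; ONE-Glo luminescence readout.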

The target in assay [8] is Cytochrome P450 2D6 (Homo sapiens) (UniProt P10635). Kind of assay: Cytochrome P450 Family 2 Subfamily D Member 6 (CYP2D6) small molecule antagonists: luciferase reporter qHTS assay (AID 1671196). Also: nearly all actives have a fitted effect of over 50% in size. Also: potency is read from the fitted curve at half-maximal effect. An outline of the steps: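 P450-Glo format: CYP2D6 converts a proluciferin substrate to luciferin in an NADPH-driven reaction lasting 1 h at room temperature. Light output, proportional to CYP2D6 activity, reflects interference by test chemicals.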
Cytochrome P450 2D6 (Homo sapiens), sequence (P10635 whole entry, looked up): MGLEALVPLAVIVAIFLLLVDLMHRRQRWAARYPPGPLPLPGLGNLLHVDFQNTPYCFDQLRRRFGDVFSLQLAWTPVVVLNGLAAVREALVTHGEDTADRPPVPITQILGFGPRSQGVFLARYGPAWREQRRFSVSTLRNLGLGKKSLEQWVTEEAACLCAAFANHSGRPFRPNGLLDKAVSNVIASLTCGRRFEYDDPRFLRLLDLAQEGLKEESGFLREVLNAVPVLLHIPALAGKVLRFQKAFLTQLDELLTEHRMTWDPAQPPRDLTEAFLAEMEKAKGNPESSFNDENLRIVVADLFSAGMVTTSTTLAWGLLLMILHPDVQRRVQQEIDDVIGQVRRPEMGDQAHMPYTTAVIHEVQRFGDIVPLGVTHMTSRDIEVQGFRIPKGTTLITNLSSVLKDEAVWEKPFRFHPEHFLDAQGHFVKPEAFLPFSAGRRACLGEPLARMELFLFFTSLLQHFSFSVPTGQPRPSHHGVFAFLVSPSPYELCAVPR
For orientation: A reporter such as luciferase makes a cellular process visible.

For assay [9], the target named is Cytochrome P450 2C19 (Homo sapiens) (UniProt P33261). Kind of assay: Cytochrome P450 Family 2 Subfamily C Member 19 (CYP2C19) small molecule antagonists: luciferase reporter qHTS assay (AID 1671197). Also: nearly all actives have a fitted effect of over 65% in size. Also: potency is read from the fitted curve at half-maximal effect. In short, it runs like this: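 Inhibition of CYP2C19 was scored from loss of luminescence in a P450-Glo proluciferin substrate assay, NADPH-started and run 1 h at 37C, with ketoconazole as positive control.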
Cytochrome P450 2C19 (Homo sapiens), sequence (P33261 whole entry, looked up): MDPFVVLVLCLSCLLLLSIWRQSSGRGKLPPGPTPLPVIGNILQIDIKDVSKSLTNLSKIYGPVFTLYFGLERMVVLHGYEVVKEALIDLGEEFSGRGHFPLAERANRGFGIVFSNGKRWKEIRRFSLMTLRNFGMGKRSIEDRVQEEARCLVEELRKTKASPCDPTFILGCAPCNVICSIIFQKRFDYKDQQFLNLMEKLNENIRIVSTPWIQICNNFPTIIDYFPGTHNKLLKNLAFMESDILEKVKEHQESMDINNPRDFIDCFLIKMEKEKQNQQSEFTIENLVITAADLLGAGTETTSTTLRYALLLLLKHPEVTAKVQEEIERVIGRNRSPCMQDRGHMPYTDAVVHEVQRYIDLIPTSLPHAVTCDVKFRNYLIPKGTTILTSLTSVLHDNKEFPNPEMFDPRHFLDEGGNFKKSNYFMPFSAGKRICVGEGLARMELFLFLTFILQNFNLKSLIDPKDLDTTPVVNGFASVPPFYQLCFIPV

Assay [10] concerns the target Cytochrome P450 2C9 (Homo sapiens) (UniProt P11712). The experiment in a line: Cytochrome P450 Family 2 Subfamily C Member 9 (CYP2C9) small molecule antagonists: luciferase reporter qHTS assay (AID 1671198). Also: nearly all actives have a fitted effect of over 50% in size. Also: potency is read from the fitted curve at half-maximal effect. An outline of the steps: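 P450-Glo proluciferin substrate with CYP2C9 enzyme; 10 min RT preincubation, then NADPH regeneration 1 h at 37C; luciferin detection reagent 20 min RT, luminescence in relative luminescence units.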

The target of assay [11] is Cytochrome P450 1A2 (Homo sapiens) (UniProt P05177). Kind of assay: Cytochrome P450 Family 1 Subfamily A Member 2 (CYP1A2) small molecule antagonists: luciferase reporter qHTS assay (AID 1671199). Also: nearly all actives have a fitted effect of over 50% in size. Also: potency is read from the fitted curve at half-maximal effect. An outline of the steps:
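Inhibition of CYP1A2 conversion of proluciferin to luciferin, detected by luminescence. Reaction run 1 h at room temperature with NADPH regeneration after brief compound preincubation.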

Assay [12] concerns the target Voltage-gated inwardly rectifying potassium channel KCNH2 (Homo sapiens) (UniProt Q12809). Kind of assay: Human Ether-a-go-go-Related Gene (hERG) channel small molecule antagonists: fluorescence cell-based qHTS assay (AID 1671200). In short, it runs like this:
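Read-out: thallium influx as a surrogate for potassium, tracked as fluorescence (480 nm ex/540 nm em) every second for 2 min after Stimulus Buffer addition in dye-loaded hERG-U2OS cells.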
Background: hERG is a cardiac potassium channel; its block is linked to QT prolongation.

The target in assay [13] is Cytochrome P450 3A4 (Homo sapiens) (UniProt P08684). Kind of assay: Cytochrome P450 Family 3 Subfamily A Member 4 (CYP3A4) small molecule antagonists: luciferase reporter qHTS assay (AID 1671201). Also: nearly all actives have a fitted effect of over 50% in size. Also: potency is read from the fitted curve at half-maximal effect. An outline of the steps:
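Luminescent readout (RLU) proportional to CYP3A4 activity, from luciferin generated off a proluciferin substrate. Enzyme–substrate mix plus compound 10 min at room temp, NADPH regeneration 1 h, detection reagent 20 min.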

In assay [14] the target is Nuclear receptor subfamily 1 group I member 2 (Rattus norvegicus) (UniProt Q9R1A7). Kind of assay: Rat pregnane X receptor (rPXR) activation by small molecules, qHTS assay (AID 1346983). Also: nearly all actives have a fitted effect of over 20% in size. Particulars: rPXR luciferase reporter cells, One-Glo luminescence, 24 h; max activation: hits give high values. In short, it runs like this:
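Cell-based rPXR activation assay: rPXR cells, 2,000 per well, rested 5hr at 37 C, then exposed to compounds in DMSO for 24 hr at 37 C. Luciferase activity read by One-Glo luminescence after 30 min at room temperature.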

The target of assay [15] is Nuclear receptor subfamily 1 group I member 2 (Homo sapiens) (UniProt O75469). Kind of assay: Human pregnane X receptor (PXR) activation by small molecules, qHTS assay (AID 1346985). Also: nearly all actives have a fitted effect of over 40% in size. An outline of the steps: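 DPX-2 cells (HepG2 co-transfected with a PXR response element and a CYP3A4-promoter luciferase construct) were seeded at 2,000 per well, rested 5 hr at 37C, then exposed to DMSO-dissolved compounds for 24 hr. Activation was read as luciferase luminescence.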
Nuclear receptor subfamily 1 group I member 2 (Homo sapiens), sequence (O75469 whole entry, looked up): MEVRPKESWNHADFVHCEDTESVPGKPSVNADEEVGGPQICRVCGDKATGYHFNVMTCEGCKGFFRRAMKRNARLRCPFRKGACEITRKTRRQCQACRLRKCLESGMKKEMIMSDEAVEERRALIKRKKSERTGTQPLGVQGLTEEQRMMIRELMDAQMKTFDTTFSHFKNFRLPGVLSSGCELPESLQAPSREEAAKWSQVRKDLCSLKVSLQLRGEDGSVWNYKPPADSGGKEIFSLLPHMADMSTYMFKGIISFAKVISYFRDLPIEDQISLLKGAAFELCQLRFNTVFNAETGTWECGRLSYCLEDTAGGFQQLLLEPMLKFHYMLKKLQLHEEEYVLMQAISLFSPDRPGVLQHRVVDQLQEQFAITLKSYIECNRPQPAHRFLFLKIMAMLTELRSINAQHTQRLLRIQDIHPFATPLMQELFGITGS
% is scaled to controls: 0 for no effect and ±100 for the full control effect.

Cytochrome P450 1A2 (Homo sapiens), sequence (P05177 whole entry, looked up): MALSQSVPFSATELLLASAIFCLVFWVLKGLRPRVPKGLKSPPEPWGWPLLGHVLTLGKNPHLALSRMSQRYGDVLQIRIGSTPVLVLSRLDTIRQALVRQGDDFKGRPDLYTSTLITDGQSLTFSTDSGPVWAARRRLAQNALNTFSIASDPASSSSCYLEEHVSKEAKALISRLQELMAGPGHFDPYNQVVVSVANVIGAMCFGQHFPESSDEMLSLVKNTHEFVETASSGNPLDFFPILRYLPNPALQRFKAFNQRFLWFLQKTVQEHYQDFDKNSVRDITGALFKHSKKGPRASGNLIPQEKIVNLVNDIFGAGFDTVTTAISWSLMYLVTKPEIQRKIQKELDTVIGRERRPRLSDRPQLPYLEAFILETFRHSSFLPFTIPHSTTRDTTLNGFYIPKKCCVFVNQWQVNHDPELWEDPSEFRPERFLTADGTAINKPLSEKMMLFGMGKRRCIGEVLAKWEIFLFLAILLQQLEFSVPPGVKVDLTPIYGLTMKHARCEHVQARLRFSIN
Voltage-gated inwardly rectifying potassium channel KCNH2 (Homo sapiens), sequence (Q12809 whole entry, looked up): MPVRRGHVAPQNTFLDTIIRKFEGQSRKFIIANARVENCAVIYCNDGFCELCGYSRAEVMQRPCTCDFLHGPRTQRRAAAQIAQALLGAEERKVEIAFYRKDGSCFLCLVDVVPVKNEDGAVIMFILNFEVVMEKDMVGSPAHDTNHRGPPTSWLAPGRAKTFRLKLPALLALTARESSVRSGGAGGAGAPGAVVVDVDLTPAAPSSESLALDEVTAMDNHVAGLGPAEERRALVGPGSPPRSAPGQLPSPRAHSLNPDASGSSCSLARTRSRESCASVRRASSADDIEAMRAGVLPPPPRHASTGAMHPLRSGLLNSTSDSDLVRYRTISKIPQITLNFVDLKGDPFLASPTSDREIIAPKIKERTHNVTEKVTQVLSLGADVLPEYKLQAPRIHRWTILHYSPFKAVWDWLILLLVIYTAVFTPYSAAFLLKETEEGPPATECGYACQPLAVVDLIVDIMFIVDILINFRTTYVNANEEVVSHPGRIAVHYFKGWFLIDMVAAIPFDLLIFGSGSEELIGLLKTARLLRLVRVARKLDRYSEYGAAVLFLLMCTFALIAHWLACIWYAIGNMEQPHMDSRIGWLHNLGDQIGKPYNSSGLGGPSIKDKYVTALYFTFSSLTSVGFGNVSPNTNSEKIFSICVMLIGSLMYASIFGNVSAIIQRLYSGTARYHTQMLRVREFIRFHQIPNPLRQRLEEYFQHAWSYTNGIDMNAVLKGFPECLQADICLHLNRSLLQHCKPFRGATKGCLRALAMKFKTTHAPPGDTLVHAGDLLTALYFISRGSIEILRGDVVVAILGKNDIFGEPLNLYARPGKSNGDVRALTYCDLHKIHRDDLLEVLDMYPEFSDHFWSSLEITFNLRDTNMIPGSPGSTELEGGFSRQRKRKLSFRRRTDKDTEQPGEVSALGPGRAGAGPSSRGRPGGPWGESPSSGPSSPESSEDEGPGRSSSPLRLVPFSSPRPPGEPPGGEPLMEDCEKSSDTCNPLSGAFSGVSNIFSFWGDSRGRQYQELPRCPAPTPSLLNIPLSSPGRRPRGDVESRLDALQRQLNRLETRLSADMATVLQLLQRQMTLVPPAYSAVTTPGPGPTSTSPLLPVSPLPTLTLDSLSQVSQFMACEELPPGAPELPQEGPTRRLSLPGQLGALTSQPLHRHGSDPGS
Cytochrome P450 2C9 (Homo sapiens), sequence (P11712 whole entry, looked up): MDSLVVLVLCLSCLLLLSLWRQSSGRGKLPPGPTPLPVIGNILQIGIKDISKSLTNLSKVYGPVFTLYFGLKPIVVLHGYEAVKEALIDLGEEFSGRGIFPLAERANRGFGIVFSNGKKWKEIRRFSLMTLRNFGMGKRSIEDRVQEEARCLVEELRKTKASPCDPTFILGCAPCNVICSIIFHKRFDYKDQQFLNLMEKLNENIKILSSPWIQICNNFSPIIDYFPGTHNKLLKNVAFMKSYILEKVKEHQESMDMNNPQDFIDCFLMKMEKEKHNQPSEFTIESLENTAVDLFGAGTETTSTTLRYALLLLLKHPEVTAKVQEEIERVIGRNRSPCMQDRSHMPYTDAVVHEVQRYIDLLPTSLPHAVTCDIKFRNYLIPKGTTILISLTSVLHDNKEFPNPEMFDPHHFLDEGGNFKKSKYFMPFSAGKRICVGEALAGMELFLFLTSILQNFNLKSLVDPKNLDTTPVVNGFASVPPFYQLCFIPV
Thyrotropin-releasing hormone receptor (Homo sapiens), sequence (P34981 whole entry, looked up): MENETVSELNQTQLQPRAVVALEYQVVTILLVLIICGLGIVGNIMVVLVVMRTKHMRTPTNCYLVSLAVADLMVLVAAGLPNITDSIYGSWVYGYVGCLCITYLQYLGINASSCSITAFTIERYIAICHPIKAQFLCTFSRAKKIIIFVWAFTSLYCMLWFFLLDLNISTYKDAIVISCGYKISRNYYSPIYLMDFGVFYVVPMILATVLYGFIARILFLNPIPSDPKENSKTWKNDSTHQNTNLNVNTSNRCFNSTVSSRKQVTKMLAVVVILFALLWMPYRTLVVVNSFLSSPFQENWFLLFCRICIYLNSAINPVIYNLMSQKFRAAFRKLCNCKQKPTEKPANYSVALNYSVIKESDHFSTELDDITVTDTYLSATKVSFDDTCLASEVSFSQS
Cytochrome P450 3A4 (Homo sapiens), sequence (P08684 whole entry, looked up): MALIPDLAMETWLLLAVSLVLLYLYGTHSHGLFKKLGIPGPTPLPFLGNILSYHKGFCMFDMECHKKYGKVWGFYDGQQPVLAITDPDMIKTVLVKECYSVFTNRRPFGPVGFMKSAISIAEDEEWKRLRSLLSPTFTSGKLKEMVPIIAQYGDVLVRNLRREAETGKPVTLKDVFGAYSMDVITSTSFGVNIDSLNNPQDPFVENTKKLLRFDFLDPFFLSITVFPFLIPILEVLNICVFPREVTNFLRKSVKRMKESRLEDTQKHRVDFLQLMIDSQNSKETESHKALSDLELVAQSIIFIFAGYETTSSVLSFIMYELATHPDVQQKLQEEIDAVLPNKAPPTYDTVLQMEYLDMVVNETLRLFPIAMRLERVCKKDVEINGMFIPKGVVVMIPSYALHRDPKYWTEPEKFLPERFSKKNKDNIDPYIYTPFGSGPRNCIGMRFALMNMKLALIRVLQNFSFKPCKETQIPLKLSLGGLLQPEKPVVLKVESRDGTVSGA
Nuclear receptor subfamily 1 group I member 2 (Rattus norvegicus), sequence (Q9R1A7 whole entry, looked up): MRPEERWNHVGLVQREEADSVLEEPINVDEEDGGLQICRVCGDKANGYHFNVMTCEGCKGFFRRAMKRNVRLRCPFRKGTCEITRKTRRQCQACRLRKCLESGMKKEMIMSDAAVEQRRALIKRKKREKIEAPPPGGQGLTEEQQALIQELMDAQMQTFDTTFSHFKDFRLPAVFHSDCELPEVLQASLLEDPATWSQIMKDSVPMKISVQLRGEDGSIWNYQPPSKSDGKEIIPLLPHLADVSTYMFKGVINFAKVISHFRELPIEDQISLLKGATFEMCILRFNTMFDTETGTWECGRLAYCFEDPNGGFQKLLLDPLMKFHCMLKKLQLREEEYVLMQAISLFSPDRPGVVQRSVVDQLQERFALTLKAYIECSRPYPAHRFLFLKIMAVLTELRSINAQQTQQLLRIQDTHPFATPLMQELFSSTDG

Consider `O=CNNC=O`, for which the compound was classed as inactive in assay [1] and in assay [5]. Also, the Potency result in assay [2], in assay [3], in assay [4], in [6], in assay [7] and in [8] was “inactive” throughout. For the same compound, the Potency result in assay [9], in assay [10], in assay [11], in assay [12] and in assay [13] was “inactive” throughout.
`N[C@@H](Cc1cc(I)c(O)c(I)c1)C(=O)O`: the call in assay [1] and in assay [5] was inactive. For the same compound, the Potency entry in [2], in assay [3], in [6], in assay [7], in assay [8] and in assay [9] was “inactive” throughout. Further, the Potency entry in assay [11], in assay [12] and in assay [13] was “inactive” each time. Besides, the results for the Potency in assay [4] and in [10] were 23.7 µM (active) and 38.9 µM (active), respectively.
Consider `C1CCCCC1`, for which the result in assay [1] and in assay [5] was inactive. For the same compound, the Potency result in assay [2], in [3], in [4], in assay [6], in assay [7] and in assay [8] was “inactive” in each case. Besides, the Potency result in [9], in [11], in assay [12] and in assay [13] was “inactive” in each case.
Take `CCCCCCCC/C=C/C(=O)O`: the outcome in assay [1] and in assay [5] was inactive. The Potency result in assay [2], in assay [3], in assay [4], in assay [6], in assay [7] and in assay [8] was “inactive” each time. Further, the Potency entry in [9], in assay [10], in [12] and in assay [13] was “inactive” in each case.
Turning to `Cc1cccc(C)c1NC(=O)c1cc(S(N)(=O)=O)c(Cl)cc1O`, the call in [1] and in assay [5] was inactive. The Potency entry in [2], in assay [3], in assay [4], in assay [6], in assay [7] and in assay [8] was “inactive” throughout. Also, the Potency result in assay [9], in assay [11], in assay [12] and in [13] was “inactive” throughout.
For the compound `O=C(NC(Cc1cc(=O)[nH]c2ccccc12)C(=O)O)c1ccc(Cl)cc1` (stereo not drawn), the compound was classed as inactive in assay [1] and in assay [5]. The Potency entry in assay [2], in [3], in assay [4], in assay [6], in [7] and in assay [15] was “inactive” each time. Also, the Potency result in assay [8], in assay [9], in assay [10], in assay [11] and in [12] was “inactive” in each case. Further, in [14], the max activation is -0.429%.
On to `CCN(Cc1cccc(S(=O)(=O)O)c1)c1ccc(C(=C2C=CC(=[N+](CC)Cc3cccc(S(=O)(=O)O)c3)C=C2)c2ccccc2S(=O)(=O)[O-])cc1`, for which the result in [1] and in assay [5] was inactive. In addition, the Potency in assay [2] was 17.3 µM (active); in assay [4], 17.3 µM (active); in assay [6], 17.3 µM (active); in assay [8] it was 17.9 µM (active); in assay [9], 17.9 µM (active); in assay [10] it was 11.3 µM (active). Besides, the Potency in assay [11] is 17.9 µM (active); in [13] it was 14.2 µM (active). The Potency result in assay [3], in assay [7] and in assay [12] was “inactive” throughout.
For the compound `C/C(C=O)=C\c1ccccc1`, the compound was classed as inactive in [1] and in [5]. Also, the Potency result in assay [2], in [3], in [4], in [6], in assay [8] and in assay [9] was “inactive” throughout. The Potency entry in assay [10], in [11] and in [12] was “inactive” in each case. Also, the Potency in [7] was 30 µM (active).
`Cc1ccccc1S(N)(=O)=O`: the outcome in assay [1] and in assay [5] was inactive. The Potency entry in [2], in assay [3], in assay [4], in assay [6], in assay [7] and in assay [8] was “inactive” in each case. The Potency entry in assay [9], in assay [10], in assay [12] and in [13] was “inactive” throughout.
